Source: PubChem (Buhrlage Lab, Dana-Farber Cancer Institute and Novartis Institutes for BioMedical Research (Cambridge, Mass))
OTUD3 block: human OTUD3 deubiquitinase inhibition | purified OTUD3, Ub-rhodamine fluorescence, 2 h | inhibition, % at 25 µM | 0.7% of 47,000 active | AID 1645858
UCHL1 block: human UCHL1 deubiquitinase inhibition | P09936 | purified UCHL1, Ub-rhodamine cleavage fluorescence | inhibition, % at 20 µM | 0.2% of 47,000 active | AID 1645859
USP7 block: inhibitors of human USP7 deubiquitinase | Q93009 | purified USP7, Ub-rhodamine cleavage fluorescence | inhibition, % at 20 µM | 0.3% of 47,000 active
Each line names hits and unclear results; the compound was inactive in the other large screens. Most compounds without a hit are left out; they make up all but 0.83% or so of the library. Cut-off read from the data, not from the text of the source: active = inhibition above about 30%; inactive = the rest.

Cc1c(OCC(=O)NCC(=O)N2CCC3(O)CCCCC3C2)ccc2c3c(c(=O)oc12)CCCC3 (configuration not stated)	OTUD3 block 41.0
O=C(c1ccc(F)cc1Cl)N(c1ccccn1)C1CCCCC1	none
Cn1cc(NC(=O)Nc2cccc(C(F)(F)F)c2)c2ccccc2c1=O	OTUD3 block 88.4
O=S1(=O)NC(=NCCc2cccc(F)c2)c2ccccc21	none
CC1=C(c2ccc(Cl)cc2)S(=O)(=O)NC1=NCC(=O)Nc1ccc(F)cc1	none
Cc1nn(-c2ccc(F)cc2)c(C)c1S(=O)(=O)N1CCN(c2ccccn2)CC1	USP7 block 35.7
CCn1cc(NC(=O)CN2CCC3(CC=CCOC3)CC2)c(C)n1	OTUD3 block 45.7
CCCCNC(=O)CCCn1c(=O)c2ccccc2n(CC(=O)NCCC2=CCCCC2)c1=O	none
O=c1[nH]c2c(cc1CNCCc1ccccc1)c(-c1ccc(F)cc1)nn2-c1ccccc1	none
COc1ccc(-c2nn(-c3ccccc3)c3[nH]c(=O)c(CNc4ccc5c(c4)OCCO5)cc23)cc1OC	USP7 block 30.6
O=C(NC1CCCC1)c1ccc(-c2ccc(S(=O)(=O)NCc3ccccc3)cc2)cc1	none
Cc1cc(C(F)(F)F)n(-c2ccc(NC(=O)Nc3cccc(C(F)(F)F)c3)cc2)n1	OTUD3 block 31.4
CCCCN1C(=O)C2C(C(=O)Nc3ccc(Oc4ccccc4)cc3)C3C=CC2(O3)C1C(=O)NC1CCCCC1 (configuration not stated)	none
COc1ccc2[nH]c(=O)c(CN(C)C(=O)c3ccc([N+](=O)[O-])cc3)cc2c1	none
Cc1ccccc1OCCSc1nc2ccccc2n1CC(=O)NC1CC1	none
O=C(Nc1ccc(-c2cn3ccccc3n2)cc1)C1C=C2C=C(Br)C=CC2OC1=O (configuration not stated)	OTUD3 block 42.6
O=C(CSc1nnc(-c2cccc(Cl)c2)o1)N1CCCc2ccccc21	none
COc1ccc(OCC(=O)Nc2cc(C)c(O)c(-c3nc4ccccc4o3)c2)cc1	none
O=C(Nc1cccc([N+](=O)[O-])c1)Nc1ccc2snnc2c1	UCHL1 block 68.2, USP7 block 83.7
N#Cc1ccccc1NC(=O)c1cc2c(s1)-c1ccccc1S(=O)(=O)C2	OTUD3 block 55.8
